Assay results published in PubChem BioAssay AID1159580 (chemical genetic matrix, 2015).
“And” between values parts separate entries of the source, which are not always exact repeats. Equal entries are not always repeated. Out of some 5,500 compounds screened, about 2,000 (36%) were called active. Roughly 18% stayed inconclusive and do not appear here. No stated cut-off is given here; in the data, active means normalized growth mostly below about 0.91 (no sharp cut-off); inconclusive means no clear call, values can overlap the other calls; inactive means mostly above about 0.92. This is one part of the list.

Assay: chemical genetic growth profiling, strain panel (AID 1159580);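 further: tested at 20 µM; growth read once vehicle control cultures reached saturation at 30 °C; 1 = growth at the plate median or of vehicle wells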
Settings: S. cerevisiae deletion strains, growth OD

CC[C@@H](C(=O)[C@@H](C)[C@@H](O)[C@H](C)[C@@H]1O[C@@H]([C@@H](CC)C(=O)O)CC[C@@H]1C)[C@H]1OC2(C=C[C@@H](O)[C@]3(CC[C@@](C)([C@H]4CC[C@](O)(CC)[C@H](C)O4)O3)O2)[C@H](C)C[C@@H]1C (some centres undefined)
normalized growth (locus YAL013W, strain DEP1, stronger effect = lower value): 1.02 (inactive)
normalized growth (locus YAL021C, strain ccr4, stronger effect = lower value): 0.721 (active)
normalized growth (locus YAL026C, strain drs2, stronger effect = lower value): 0.14 (active)
normalized growth (locus YAL030W, strain snc1, stronger effect = lower value): 0.906 (active)
normalized growth (locus YBL061C, strain skt5, stronger effect = lower value): 0.846 (active)
normalized growth (locus YBR009C, strain hhf1, stronger effect = lower value): 0.833 (active)
normalized growth (locus YBR021W, strain FUR4, stronger effect = lower value): 0.753 (active)
normalized growth (locus YBR023C, strain chs3, stronger effect = lower value): 0.839 (active)
normalized growth (locus YBR171W, strain sec66, stronger effect = lower value): 0.887 (active)
normalized growth (locus YBR229C, strain ROT2, stronger effect = lower value): 0.932 (inactive)
normalized growth (locus YBR231C, strain swc5, stronger effect = lower value): 0.789 (active)
normalized growth (locus YBR279W, strain paf1, stronger effect = lower value): 0.94 (inactive)
normalized growth (locus YCL011C, strain gbp2, stronger effect = lower value): 0.867 (active)
normalized growth (locus YCL016C, strain dcc1, stronger effect = lower value): 0.85 (active)
normalized growth (locus YCL029C, strain bik1, stronger effect = lower value): 0.911 (inactive)
normalized growth (locus YCL061C, strain MRC1, stronger effect = lower value): 0.923 (inactive)
normalized growth (locus YCL069W, strain vba3, stronger effect = lower value): 0.892 (active)
normalized growth (locus YCR088W, strain abp1, stronger effect = lower value): 0.877 (active)
normalized growth (locus YDL005C, strain med2, stronger effect = lower value): 0.97 (inactive)
normalized growth (locus YDL035C, strain GPR1, stronger effect = lower value): 0.876 (inactive)
normalized growth (locus YDL040C, strain nat1, stronger effect = lower value): 0.944 (inactive)
normalized growth (locus YDL074C, strain BRE1, stronger effect = lower value): 0.963 (inactive)
normalized growth (locus YDL101C, strain DUN1, stronger effect = lower value): 0.943 (inactive)
normalized growth (locus YDL134C, strain PPH21, stronger effect = lower value): 0.871 (active)
normalized growth (locus YDL185W, strain tfp1, stronger effect = lower value): 0.988 (inactive)
normalized growth (locus YDL192W, strain arf1, stronger effect = lower value): 0.136 (active)
normalized growth (locus YDR001C, strain nth1, stronger effect = lower value): 0.929 (inactive)
normalized growth (locus YDR069C, strain doa4, stronger effect = lower value): 0.872 (active)
normalized growth (locus YDR101C, strain arx1, stronger effect = lower value): 0.891 (active)
normalized growth (locus YDR137W, strain rgp1, stronger effect = lower value): 0.974 (inactive)
normalized growth (locus YDR159W, strain sac3, stronger effect = lower value): 0.941 (inactive)
normalized growth (locus YDR162C, strain NBP2, stronger effect = lower value): 0.69 (active)
normalized growth (locus YDR195W, strain ref2): 1.01 (inactive)
normalized growth (locus YDR297W, strain sur2, stronger effect = lower value): 0.919 (active)
normalized growth (locus YDR318W, strain mcm21, stronger effect = lower value): 0.825 (active)
normalized growth (locus YDR334W, strain swr1, stronger effect = lower value): 0.98 (inactive)
normalized growth (locus YDR335W, strain msn5, stronger effect = lower value): 0.927 (inactive)
normalized growth (locus YDR388W, stronger effect = lower value): 0.668 (active)
normalized growth (locus YDR392W, strain spt3, stronger effect = lower value): 1.09 (inactive)
normalized growth (locus YDR502C, strain sam2, stronger effect = lower value): 0.847 (active)
normalized growth (locus YEL003W, strain gim4, stronger effect = lower value): 0.885 (active)
normalized growth (locus YEL037C, strain rad23, stronger effect = lower value): 0.901 (active)
normalized growth (locus YEL061C, strain CIN8 (second series), stronger effect = lower value): 0.948 (inactive)
normalized growth (locus YEL061C, strain CIN8, stronger effect = lower value): 0.982 (inactive)
normalized growth (locus YER015W, strain faa2, stronger effect = lower value): 0.979 (inactive)
normalized growth (locus YER016W, strain bim1, stronger effect = lower value): 0.95 (inactive)
normalized growth (locus YER110C, stronger effect = lower value): 1.01 (inactive)
normalized growth (locus YER111C, strain swi4, stronger effect = lower value): 0.96 (inactive)
normalized growth (locus YER155C, strain BEM2 (second series), stronger effect = lower value): 1.03 (inactive)
normalized growth (locus YER155C, strain BEM2, stronger effect = lower value): 1.03 (inactive)
normalized growth (locus YER167W, strain BCK2, stronger effect = lower value): 0.914 (inactive)
normalized growth (locus YFR010W, strain ubp6, stronger effect = lower value): 0.84 (active)
normalized growth (locus YGL078C, strain dbp3, stronger effect = lower value): 0.917 (active)
normalized growth (locus YGL086W, strain mad1, stronger effect = lower value): 0.863 (active)
normalized growth (locus YGL167C, strain pmr1, stronger effect = lower value): 0.744 (active)
normalized growth (locus YGL173C, strain kem1, stronger effect = lower value): 0.917 (inactive)
normalized growth (locus YGL227W, strain vid30, stronger effect = lower value): 0.943 (inactive)
normalized growth (locus YGL240W, strain doc1, stronger effect = lower value): 1 (inactive)
normalized growth (locus YGL248W, strain PDE1, stronger effect = lower value): 0.878 (active)
normalized growth (locus YGL253W, strain hxk2, stronger effect = lower value): 0.816 (active)
normalized growth (locus YGR078C, strain PAC10, stronger effect = lower value): 0.986 (inactive)
normalized growth (locus YGR135W, strain pre9, stronger effect = lower value): 0.932 (inactive)
normalized growth (locus YGR252W, strain gcn5, stronger effect = lower value): 0.923 (inactive)
normalized growth (locus YHR013C, strain ard1, stronger effect = lower value): 1.07 (inactive)
normalized growth (locus YHR027C, strain rpn1, stronger effect = lower value): 0.958 (inactive)
normalized growth (locus YHR030C, strain SLT2, stronger effect = lower value): 0.934 (inactive) and 0.145 (active)
normalized growth (locus YHR079C, strain IRE1 (second series), stronger effect = lower value): 0.837 (active)
normalized growth (locus YHR079C, strain IRE1, stronger effect = lower value): 0.164 (active)
normalized growth (locus YHR094C, strain hxt1, stronger effect = lower value): 0.877 (active)
normalized growth (locus YHR129C, strain ARP1, stronger effect = lower value): 0.932 (inactive)
normalized growth (locus YHR142W, strain chs7, stronger effect = lower value): 0.836 (active)
normalized growth (locus YHR200W, strain rpn10, stronger effect = lower value): 0.908 (active)
normalized growth (locus YIL066C, strain RNR3, stronger effect = lower value): 0.934 (inactive)
normalized growth (locus YIL073C, strain SPO22, stronger effect = lower value): 0.88 (inactive)
normalized growth (locus YIL125W, strain kgd1, stronger effect = lower value): 0.785 (active)
normalized growth (locus YIR030C, strain dcg1, stronger effect = lower value): 0.892 (active)
normalized growth (locus YJL092W, strain hpr5, stronger effect = lower value): 0.903 (active)
normalized growth (locus YJL095W, strain BCK1 (second series), stronger effect = lower value): 0.875 (active)
normalized growth (locus YJL095W, strain BCK1, stronger effect = lower value): 0.819 (inactive) and 0.137 (active)
normalized growth (locus YJL115W, strain asf1, stronger effect = lower value): 0.985 (inactive)
normalized growth (locus YJL129C, strain trk1, stronger effect = lower value): 0.707 (active)
normalized growth (locus YJL134W, strain LCB3, stronger effect = lower value): 0.949 (inactive)
normalized growth (locus YJL154C, strain vps35, stronger effect = lower value): 0.821 (active)
normalized growth (locus YJL164C, strain tpk1, stronger effect = lower value): 0.883 (active)
normalized growth (locus YJL166W, strain qcr8, stronger effect = lower value): 0.926 (inactive)
normalized growth (locus YJL168C, strain set2, stronger effect = lower value): 0.873 (active)
normalized growth (locus YJL187C, strain SWE1 (second series), stronger effect = lower value): 0.916 (inactive)
normalized growth (locus YJL187C, strain SWE1, stronger effect = lower value): 0.935 (inactive)
normalized growth (locus YJR043C, strain POL32, stronger effect = lower value): 0.968 (inactive)
